Results reported in PubChem BioAssay (NCI).
The panel holds about 79,000 compounds, 15% with a hit somewhere; the sample as a whole holds those more often. Activity calls are given as the source filed them. No stated cut-off is given here; in the data, active means growth inhibition above about 70%; inactive means the rest.

Key:
[1] = NCI Yeast Anticancer Drug Screen. Data for the rad50 strain (AID 155);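 further: 0% = growth of vehicle-only cultures of the same strain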; details: S. cerevisiae rad50 strain growth inhibition; at 50.0 µM; active compounds read high
In short: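 Genetically altered yeast (DNA repair pathway); compound treatment; growth inhibition vs vehicle ctrl.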

[2] = NCI Yeast Anticancer Drug Screen. Data for the mec2-1 strain (AID 157); details: S. cerevisiae mec2-1 strain, at 50.0 µM, active compounds read high
In short: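 Strain: mec2-1 (DNA repair/cell cycle alteration). Compound exposure, then growth measured; inhibition expressed relative to vehicle.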

[3] = NCI Yeast Anticancer Drug Screen. Data for the sgs1 mgt1 strain (AID 161);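 further: 0% = growth of cultures given vehicle only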; details: S. cerevisiae sgs1 mgt1 strain, at 50.0 µM, active compounds read high
In short: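 Genetically altered yeast, compound exposure, growth inhibition relative to vehicle.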

[4] = NCI Yeast Anticancer Drug Screen. Data for the cln2 rad14 strain (AID 165);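 further: 0% = growth equal to vehicle treated cultures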; details: S. cerevisiae cln2 rad14 strain, at 50.0 µM, active compounds read high
In short: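 Compounds are applied to the cln2 rad14 yeast strain, and growth is then compared with that of vehicle-treated cultures to give inhibition.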

[5] = NCI Yeast Anticancer Drug Screen. Data for the bub3 strain (AID 167); details: S. cerevisiae bub3 mutant strain, at 50.0 µM, active compounds read high
In short: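 Yeast carrying a defined mutation is treated with each compound, and growth is compared with that of vehicle-exposed cells to give inhibition.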

[6] = NCI Yeast Anticancer Drug Screen. Data for the mlh1 rad18 strain (AID 175); details: S. cerevisiae mlh1 rad18 strain growth inhibition; at 50.0 µM; active compounds read high
In short: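 Read-out is yeast growth inhibition, calculated against vehicle-only controls. The compound was applied to a strain engineered with DNA damage repair alterations.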

Measured: growth inhibition

NCC(=O)Nc1ccc(C(=O)O)cc1
inactive: [1] 28.8% | [2] 17.1% | [3] 7.6% | [4] 4.6% | [5] 4.05% | [6] 9.1%

COc1ccc2ccc3nonc3c2c1
inactive: [1] 17.1% | [2] 4.7% | [3] 9% | [4] -40.5% | [5] 6.4% | [6] 1.45%

O=[N+]([O-])c1ccc(C=C2C=c3ccccc3=C2)cc1
inactive: [1] 5.8% | [2] 1.1% | [3] -14.4% | [4] -28.9% | [5] 5.3% | [6] 7.3%

Cc1nn(-c2ccccc2)c2c1N=C(C(=O)O)CC(c1ccccc1)=N2
inactive: [1] 18.7% | [2] 25.9% | [3] 23.9% | [4] 28.1% | [5] 16.7% | [6] 13.8%

Cc1ccc(N(C(=O)Nc2ccc(F)c(Cl)c2)C2=NCC(C)S2)cc1 (stereo unspecified)
inactive: [1] -57.5% | [2] -14.4% | [3] -45% | [4] -13.7% | [5] -5.05% | [6] -51.4%

CCc1ccccc1Cc1ccccc1
inactive: [1] 1.8% | [2] -4.75% | [3] -0.2% | [4] 4.65% | [5] -1.55% | [6] 10.7%

O=C(NCCCCNCCCNC(=O)OCc1ccccc1)OCc1ccccc1
inactive: [1] 14.7% | [2] -4.2% | [3] -2.65% | [4] -8.55% | [5] -20.4% | [6] -59.8%

O=S(=O)(SC1=NCCN1)c1cccc2ccccc12
inactive: [1] 3% | [2] 3.5% | [3] 20.1% | [4] 30% | [5] -3% | [6] 8.45%

Cc1cc(C)c2ccc(NN=O)nc2n1
inactive: [1] 11.4% | [2] 9.75% | [3] 18.9% | [4] 19.1% | [5] 13.2% | [6] 25.7%

O=C(O)c1cc(-c2ccccc2)nc2cc(Cl)ccc12
inactive: [1] 29.9% | [2] 12.8% | [3] 19.1% | [4] -9.35% | [5] 24.4% | [6] 25.6%

O=C(Nc1ccccn1)OCCCl
inactive: [1] -1.6% | [2] 0.6% | [3] 4.35% | [4] 10.1% | [5] -28.2% | [6] 7.1%

CC(C)OC(CCCl)c1ccc(Cl)cc1 (stereo unspecified)
inactive: [1] -7% | [2] -9.2% | [3] -22.1% | [4] 7.2% | [5] -37.6% | [6] -2.25%

NC(N)=N/N=C(\c1nc2ccc([N+](=O)[O-])cc2[nH]c1=O)C(O)c1ccc([N+](=O)[O-])cc1 (stereo unspecified)
inactive: [1] -16% | [2] -24.9% | [3] -16.6% | [4] -24.1% | [5] -6.7% | [6] 1.85%

CC(=O)c1cc(C)ccc1Br
inactive: [1] 7.2% | [2] 6.65% | [3] -16.3% | [4] 0.5% | [5] -7.85% | [6] 7.35%

O=C(O)c1c(-c2ccc(Cl)cc2)c(-c2ccc(Cl)cc2)nn(CCO)c1=O
inactive: [1] 33.8% | [2] 25.8% | [3] 33.4% | [4] 7.4% | [5] 1.5% | [6] 35.6%

Cc1ccc(O)c(C=O)c1
inactive: [1] -31.1% | [2] -42.1% | [3] -7.65% | [4] 11.7% | [5] -25.7% | [6] -6.8%

Clc1ccccc1C(Nc1ncccn1)Nc1ncccn1
inactive: [1] 11.1% | [2] 15% | [3] -8.05% | [4] -0.25% | [5] 41% | [6] 13.1%

CCOC(=O)C(CC)(C(=O)OCC)C(C)CC (stereo unspecified)
inactive: [1] 11.3% | [2] -1.65% | [3] 15.1% | [4] -5.9% | [5] -7.55% | [6] -1.25%

CCCCCCCCCCC1OCC(CC)([N+](=O)[O-])CO1 (stereo unspecified)
inactive: [1] 10.2% | [2] -27.9% | [3] 18.3% | [4] -46.4% | [5] 9.25% | [6] -10.6%

CC(C)(C)/[N+]([O-])=C/C(c1ccccc1)C(/C=[N+](/[O-])C(C)(C)C)c1ccccc1 (stereo unspecified)
inactive: [1] -3.5% | [2] -4.5% | [3] -15.3% | [4] 3.85% | [5] -2.1% | [6] -18.6%

CN(C)CCCc1cccc2[nH]c3c(c12)CN(C)CC3
inactive: [1] 22% | [2] -5% | [3] 23.6% | [4] 7.85% | [5] 7.45% | [6] -26%

COCCCC(NC(=O)C(CC(C)C)NC(=O)OCc1ccc(OC)cc1)C(=O)OC (stereo unspecified)
inactive: [1] -9.6% | [2] -12.9% | [3] -2.25% | [4] 6.6% | [5] -9.1% | [6] 7.8%

CCOCc1ccccc1C(O)(c1ccc(OC)cc1)c1ccccc1OC (stereo unspecified)
inactive: [1] 37.6% | [2] 16.3% | [3] 40.9% | [4] 50.8% | [5] 6.85% | [6] 57.4%

CNS(=O)(=O)c1ccc(N)cc1
inactive: [1] -2.9% | [2] -5.6% | [3] 2.8% | [4] -27.2% | [5] 3.15% | [6] 2.9%

Cc1ccc(S(=O)(=O)Nc2ccc3ncsc3c2[N+](=O)[O-])cc1
active: [1] 97.2% | [2] 98.7% | [3] 98.3% | [4] 98.2% | [5] 98% | [6] 98%

C/C=C(\C)C(=O)OC1C2C(C)=CC(=O)C(O)C2(C)C2C3(O)OCC24C1OC(=O)C(OC(C)=O)C4C(C)C3O (stereo unspecified)
active: [1] 91.9% | [2] 93.3% | [3] 92.8% | [4] 91.8% | [5] 91.7% | [6] 91.6%

Nc1nc(SCC(=O)c2ccc(Br)cc2)c2[nH]cnc2n1
inactive: [1] 23.2% | [2] 3.35% | [3] -10.9% | [4] 10.1% | [5] 23.1% | [6] 26.9%

COc1ccc(C(=O)CCl)c(O)c1OC
inactive: [1] -4.95% | [2] 5.95% | [3] -5.6% | [4] 14.8% | [5] 5.7% | [6] 11.8%

O=CNc1cccc2c(=O)[nH][nH]c(=O)c12
inactive: [1] -21.9% | [2] -46.8% | [3] -56.6% | [4] 18.1% | [5] -26.1% | [6] -39.1%

O=C(O)C(O)c1c[nH]c2ccccc12 (stereo unspecified)
inactive: [1] -4.85% | [2] -2.3% | [3] -26.6% | [4] -1.25% | [5] -11.4% | [6] -29.3%

Cc1cccc(C(O)c2ccccn2)c1O (stereo unspecified)
inactive: [1] -3.85% | [2] -4.45% | [3] -6.8% | [4] -4.45% | [5] -3.8% | [6] 3.1%

Cc1cc(=O)n2c(cc3cccccc32)n1
inactive: [1] 14.6% | [2] -1.3% | [3] -13.4% | [4] -23.4% | [5] -23.4% | [6] 4.65%

Cc1ccccc1/C=N\NC(=O)CCCC(=O)N/N=C/c1ccccc1C
inactive: [1] -8.9% | [2] 2.5% | [3] -25.5% | [4] 8.7% | [5] 24.4% | [6] -9.4%

O=C(/C=C/c1ccccc1O)c1ccccc1
inactive: [1] -22.8% | [2] -15.7% | [3] 3.2% | [4] 1.9% | [5] -5.2% | [6] -24.6%

CN(C)CCCOc1nc2c(c(=O)n(C)c(=O)n2C)n1C (tested in a mixture with another compound)
inactive: [1] 0.9% | [2] 8.9% | [3] -19.9% | [4] -9.35% | [5] -18.9% | [6] -7.15%

O=[N+]([O-])c1ccc(P(=O)(Nc2ccc(Cl)cc2)Nc2ccc(Cl)cc2)cc1
active: [1] 95.7% | [2] 96.8% | [3] 95.1% | [4] 91.8% | [5] 94.8% | [6] 97.1%

CC1=C[P+](c2ccccc2)(c2ccccc2)c2ccccc2O1
inactive: [1] 58% | [2] 57.6% | [3] 66.8% | [4] 34.6% | [6] 63.1%
active: [5] 72.3%

O=C(O)CC1CCCc2ccccc2C1=O (stereo unspecified)
inactive: [1] 34.3% | [2] 46.3% | [3] 18.1% | [4] 25.9% | [5] 48.5% | [6] 17.9%

O=C(NNC(=O)c1ccc2ccccc2c1)c1ccc(Cl)c(Cl)c1
inactive: [1] -13.3% | [2] -23.3% | [3] -2.65% | [4] 17.1% | [5] -5.25% | [6] -14.1%

O=C(Cc1ccccc1CC(=O)Oc1ccccc1)Oc1ccccc1
inactive: [1] 9.1% | [2] -3.9% | [3] 10.8% | [4] 5.2% | [5] 18.9% | [6] 5.75%

CC(C)S(=O)(=O)c1s[nH]c(=O)c1-c1ccccc1
inactive: [1] -14.9% | [2] -0.1% | [3] 12.2% | [4] 5.75% | [5] -4.15% | [6] -1.2%
